# Source: PubChem
# Shiga inhibitor: inhibitors of Shiga toxin in Vero cells. Vero cells, Shiga toxin protein synthesis inhibition reporter. inhibition, % at 38.7 µM. hit rate 9.2% among 290,000. AID 2315; in the data active = inhibition mostly above about 28%, no sharp cut-off; inactive = mostly below about 43%
# CHX counter: affects cycloheximide protein synthesis inhibition readout, counter-screen | max response, % | AID 2314 | hit rate 12% among 300,000 | cell reporter, cycloheximide protein synthesis inhibition counterscreen; in the data active = max response mostly above about 13%, no sharp cut-off; inactive = mostly below about 14%; note: read at 38.3 µM for the half of the compounds with a filed dose
# Pf growth 48h: inhibits P. falciparum growth in the first generation, 48 h. P. falciparum luciferase growth in erythrocytes, 48 h. Potency, µM (titrated, usually from 28.7 µM), usual class: inhibitors. hit rate 5.9% among 310,000. AID 504832
#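 Erythrocytes infected with P. falciparum carrying an integrated firefly luciferase reporter (2% hematocrit, 0.1% parasitemia final) were exposed to compounds in RPMI 1640 with 0.5% Albumax at 37 C, 5% CO2. Growth inhibition was scored as reduced luminescence.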
# NS1 inh: inhibitors of influenza NS1 protein function. AID 2326. Potency, µM (highest dose often 46.1 µM). hit rate 0.4% among 270,000; calls by dose curve; note: actives are rising curves; nearly all actives have a fitted effect of over 50% in size
#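 Growth recovery, yeast-based: influenza A NS1 expressed in S. cerevisiae causes slow growth, and suppressors are detected by OD600. The parent strain without NS1 is used as positive control.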
# Pf growth 96h: inhibits malaria parasite growth, 96 h; Potency, µM (titrated, usually from 28.7 µM), most hits filed as inhibitors; P. falciparum luciferase reporter growth, 96 h; hit rate 6.9% among 320,000; AID 504834
#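 Parasite growth measured via integrated firefly luciferase reporter in P. falciparum. Infected erythrocytes at 2% hematocrit, 0.05% parasitemia final were treated 96 hours at 37 C under 5% CO2, and luminescence was read.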
# A number is an active result; 0 = inactive; ? = inconclusive; - = not tested or not shown; ! = a repeat was not active; [ ] = dose if it differs, or a comment. The list is not random: actives were taken first. Their share in the collection is about 21%. Unless noted, calls come from the whole dose curve; as a rule, active = well fitted inhibition curve with a large enough effect; inconclusive = small, poorly fitted or top-dose-only effect, or another doubt; inactive = no such curve, though single readings can be large or run the other way.
SMILES,Shiga inhibitor,CHX counter,Pf growth 48h,NS1 inh,Pf growth 96h
COc1ccc(CNC(=O)COC(=O)c2ccc3ncsc3c2)cc1OC,-,-,0,-,0
Cc1onc(-c2c(Cl)cccc2Cl)c1COC(=O)c1ccc(Cl)cc1[N+](=O)[O-],0,0,?,0,?
COC(=O)CN=C1OC(=O)N2C(=O)C3=C4[C@@H](C[C@H]5C(=O)N(c6ccccc6)C(=O)[C@H]5[C@H]4[C@@]12Cc1ccccc1)[C@H]1C(=O)N(c2ccccc2)C(=O)[C@H]1[C@H]3C,0,0,12µM,0,?
COc1cccc(N(CC(=O)NCCSCc2ccco2)S(=O)(=O)c2ccccc2)c1,0,0,?,0,?
Clc1nc2ccccc2cc1-c1nnn(-c2ccccc2)n1,58.7,45.7,0,0,0
Cn1c(CNC(=O)c2cccs2)nnc1SCC(=O)Nc1ccccc1,0,0,0,0,?
CC12CN3CC(C)(CN(C1)C3c1ccncc1)C2=O (stereo unspecified),0,0,0,0,0
C/C(=N\N1C(=O)c2ccccc2NC1c1ccccc1)c1ccccc1O (stereo unspecified),66.6,23.1,0,0,0
Cc1cc(C(=O)N2CCc3c([nH]c4ccccc34)C2c2cccc(Cl)c2)nn1C (stereo unspecified),49.8,45.5,?,0,11.7µM
CCC1=C(OC(=O)N(CC)CC)N2C(=O)OC(=NCCOC)[C@]2(Cc2ccccc2)[C@H]2C1=CC[C@H]1C(=O)N(CC)C(=O)[C@H]12,0,0,13µM,0,?
Cc1cccc(NC(=O)C2CCN(S(=O)(=O)c3c(C)[nH]c(=O)[nH]c3=O)CC2)c1,0,0,0,0,13.1µM
Fc1ccc(-n2nnc(-c3cccnc3Cl)n2)cc1,88.8,54.1,0,0,0
CCCC(C)C(=O)Nc1nnc(CCc2ccccc2)s1 (stereo unspecified),0,0,0,0,?
Nc1ncnc2c1ncn2CCc1ccccc1,44.0,29.3,0,0,?
COc1ccc(C2C(C(C)=O)=C(O)C(=O)N2c2nccs2)c(OC)c1 (stereo unspecified),0,0,0,0,0
COc1cc(CN2CCNC(=O)C2CC(=O)N2CCCO2)cc(OC)c1 (stereo unspecified),0,0,0,0,0
CCn1cc(CN2CCCC(CNS(=O)(=O)c3cccc4cccnc34)C2)cn1 (stereo unspecified),0,0,0,0,0
COC(=O)c1c[nH]n2c(=O)cc(CCl)nc12,0,0,0,0,?
O=c1c(-c2ccc(O)cc2)coc2cc(OC3OC(CO)C(O)C(O)C3O)ccc12 (stereo unspecified),42.5,19.8,0,0,0
O=C(NCCCn1ccnc1)c1cc(-c2ccc3c(c2)OCO3)on1,22.0,11.8,0,0,?
CCOc1cc(OCC)nc(S(C)(=O)=O)n1,0,0,?,0,?
COc1cccc(C(=O)CC(=O)C(=O)Nc2cc(OC)ccc2OC)c1,0,0,-,0,0
CC(=C/c1ccco1)/C=N/NC(=O)c1ccncc1,0,0,0,0,0
COc1cccc(NC(=O)CCCCCn2nnc3ccccc3c2=O)c1,0,0,0,0,?
CC1Cc2ccccc2N1C(=O)CSc1nncs1 (stereo unspecified),-,-,0,-,?
SMILES,Shiga inhibitor,CHX counter,Pf growth 48h,NS1 inh,Pf growth 96h
CC12CCC(C(=O)N(CSC(=S)N/N=C\c3ccccc3O)C1=O)C2(C)C (stereo unspecified),0,26,10µM,0,?
O=C1c2ccccc2NC(c2ccco2)N1/N=C/c1ccco1 (stereo unspecified),0,32.5,0,0,0
CC(C)CN(C(=O)c1cccc(S(=O)(=O)N2CCN(c3ccc(F)cc3)CC2)c1)C1CCS(=O)(=O)C1 (stereo unspecified),-,-,0,-,0
NC(=O)c1ccccc1-c1nc(-c2ccccc2)no1,95.3,44.1,0,0,0
CN(C)S(=O)(=O)N1CCN(c2ccnc3cc(Cl)ccc23)CC1,0,0,0,0,0
COc1ccc(CN(CCN(C)C)c2ncccn2)cc1,-,-,0,-,?
CCCCOC(=O)c1sc2nc(C)cc(C)c2c1N,47.8,27.1,0,0,0
CCC1=C(OC(=O)N(CC)CC)N2C(=O)OC(=NCCc3c[nH]c4ccccc34)[C@]2(C)[C@H]2C1=CC[C@H]1C(=O)N(C)C(=O)[C@H]12,0,0,10µM,0,?
FC(F)(F)c1cccc(Cc2noc(CN3CCSCC3)n2)c1,0,0,0,0,0
COc1ccc(C(=O)NNC(=O)CSc2nnc(C)n2C)cc1,0,0,0,0,0
CC(C)c1ccc(-c2nnn(Cc3nc4ccccc4s3)n2)cc1,0,0,0,0,-
CC1CCN(C(=S)SCc2nc(N)nc(Nc3ccccc3)n2)CC1,35.4,25.1,0,0,0
O=C(NCCCn1ccnc1)c1ccc2c(c1)OCCO2,0,0,0,0,-
COc1cc2c(cc1NC(=O)c1ccc(C)c([N+](=O)[O-])c1)oc1ccccc12,0,0,0,0,0
CCOc1ccc(CC(=NCCO)C2=C(O)CC(C)(C)CC2=O)cc1OCC,0,0,0,0,0
O=C(NNC(=S)Nc1ccc(F)cc1F)c1ccco1,0,33.3,0,0,0
CCOc1ccc(C2OC(=O)Cc3cc(OC)c(OC)cc32)cc1 (stereo unspecified),0,0,?,0,1.2µM
Cc1cccc(NC(=O)c2cccnc2)c1C,0,0,0,0,0
COc1ccc(S(=O)(=O)N(CC(=O)NCc2ccccn2)c2ccc(Cl)cc2)cc1,0,0,10µM,0,0
Cc1cccc(N2CCN(C(=O)CCS(=O)(=O)c3ccc4c(c3)oc(=O)n4C)CC2)c1C,0,0,13.1µM,0,9.28µM
CCC1=C(OC(=O)N(CC)CC)N2C(=O)OC(=NCc3ccccc3)[C@]2(C)[C@H]2C1=CC[C@H]1C(=O)N(CC)C(=O)[C@H]12,0,0,12µM,0,?
CCc1ccc(C2c3[nH]c4ccccc4c3CCN2C(=O)c2cc(C)nn2C)cc1 (stereo unspecified),0,0,?,0,0
CN=Cc1nc(-c2ccccc2)oc1O,active,30,0,0,0
Cc1cc(C)c(Nc2ncccc2C(=O)O)c(C)c1,0,0,0,0,0
COc1ccc(-n2c(SCC(=O)Nc3cc(C)on3)nc3ccccc3c2=O)cc1Cl,0,0,0,?,?
SMILES,Shiga inhibitor,CHX counter,Pf growth 48h,NS1 inh,Pf growth 96h
O=C(Cc1cccs1)Nc1ccccc1NC(=O)Cc1cccs1,0,0,0,0,?
O=C(COC(=O)C1CCC1)NCc1ccccc1,-,-,0,-,0
CCCC(c1nnnn1CS(=O)(=O)c1ccc(C)cc1)N1CCC(C(N)=O)CC1 (stereo unspecified),0,0,0,0,0
CCn1c(C)c(C(C)=O)c(SC)nc1=S,0,0,-,0,0
Cn1c(=O)c2cc(S(=O)(=O)Nc3cccc(F)c3)ccc2n(C)c1=O,0,0,-,0,14.7µM
Cc1ccc(-c2nc(C=Nc3ccc(O)cc3)c(O)o2)cc1,125,44,?,-,0
O=C(CCc1nnc(CCC2CCCCC2)o1)NCCn1cccn1,0,0,0,0,0
COc1ccc2c(c1OC)C(=O)O[C@H]2[C@@H]1c2cc3c(cc2CCN1C)OCO3,-,-,0,-,15µM!
O=Cc1cn(CC(O)Cn2cc(C=O)c3ccccc32)c2ccccc12,0,0,0,0,?
Cc1cccc(NC(=O)c2ccco2)c1C,0,0,0,0,10.4µM
Clc1ncccc1-c1nnn(-c2ccccc2)n1,56.3,50.0,0,0,0
O=C(Cc1ccccc1)NC(=S)Nc1ccc2oc(-c3ccccc3F)nc2c1,50,0,0,0,0
